# ALOX12 inhib – inhibitors of human 12-lipoxygenase (ALOX12). P18054. purified 12-hLO, xylenol orange hydroperoxide absorbance. Potency, µM (highest dose often 57.1 µM), without a hit: at the top dose activity change, negative = inhibition, hits mostly inhibitors. 150,000 compounds, 0.12% hits. AID 1452; further: potency means the concentration at half of the fitted maximal effect; nearly all actives have a fitted effect of over 55% in size
#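 Purified human 12hLO (150 nM final) was preincubated with compounds for 15 min at room temperature in 25 mM Hepes pH 7.0, 0.01% Triton X-100, then reacted with 40 uM arachidonic acid for 30 min. Hydroperoxide was detected with ferrous iron/xylenol orange.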
# HPGD block – HPGD (human) dehydrogenase inhibition; P15428; purified HPGD, NADH fluorescence kinetic, PGE2 substrate; Potency, µM, inactives show at the highest dose activity change, negative = inhibition, hits mostly inhibitors; 150,000 compounds, 4.3% hits; active means well fitted inhibition curve with a large enough effect, not every such curve was filed as active; inconclusive means small, poorly fitted or top-dose-only effect, or another doubt; inactive means no such curve, though single readings can be large or run the other way; further: potency means the concentration at half of the fitted maximal effect
# Target sequence (P15428 whole entry, looked up): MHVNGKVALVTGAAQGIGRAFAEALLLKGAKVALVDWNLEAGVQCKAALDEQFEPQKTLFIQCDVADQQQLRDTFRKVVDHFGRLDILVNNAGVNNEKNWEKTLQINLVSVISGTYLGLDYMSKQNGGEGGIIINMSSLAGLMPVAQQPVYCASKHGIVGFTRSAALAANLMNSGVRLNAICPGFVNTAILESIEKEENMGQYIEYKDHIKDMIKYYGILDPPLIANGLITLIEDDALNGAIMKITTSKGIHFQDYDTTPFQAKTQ
#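 NADH formation kinetics: reaction with 30 uM PGE2 and 1 mM NAD+ (final), 20 nM enzyme, Tris-HCl pH 8 with Tween 20, after 15 min compound preincubation at room temperature. Fluorescence change, last versus first of five reads.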
# ALOX15B inhib – inhibitors of human 15-lipoxygenase 2 (ALOX15B); purified 15hLO-2, xylenol orange hydroperoxide absorbance; Potency, µM (top dose mostly 57.1 µM), for inactives: top-dose activity change, negative = inhibition, usual class: inhibitors; O15296; 110,000 compounds, 0.56% hits; AID 881; further: potency means the concentration at half of the fitted maximal effect; nearly all actives have a fitted effect of over 60% in size
#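 Read-out: hydroperoxide product oxidises ferrous iron, measured as xylenol orange complex via the 573-to-405 nm absorbance ratio after 30 min. Reaction: 50 nM enzyme, 15 min compound preincubation, 45 uM arachidonic acid, 90 min RT, Hepes pH 7.5 with Triton X-100.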
# IMPase cell inh – cell-permeable inhibitors of inositol monophosphatase (IMPase); 120,000 tested, under 10 active; inhibition (IP1 accumulation), % at 46.1 µM; AID 901; P97697; CHO-M1 cells, IP1 accumulation, HTRF TR-FRET ratio; active means well fitted curve in the direction sought with a large enough effect in the signal ratio, not every such curve was filed as active; inconclusive means small, poorly fitted or top-dose-only effect, or a change in a side signal; inactive means no such curve, though single readings can be large or run the other way; the % refers to the signal ratio;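 further: cells stimulated with carbachol in lithium chloride buffer; plate controls were DMSO basal wells for no effect and reference inhibitor wells for full effect; higher means more IMPase inhibition seen as more IP1 and lower FRET ratio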
# Target sequence (P97697 whole entry, looked up): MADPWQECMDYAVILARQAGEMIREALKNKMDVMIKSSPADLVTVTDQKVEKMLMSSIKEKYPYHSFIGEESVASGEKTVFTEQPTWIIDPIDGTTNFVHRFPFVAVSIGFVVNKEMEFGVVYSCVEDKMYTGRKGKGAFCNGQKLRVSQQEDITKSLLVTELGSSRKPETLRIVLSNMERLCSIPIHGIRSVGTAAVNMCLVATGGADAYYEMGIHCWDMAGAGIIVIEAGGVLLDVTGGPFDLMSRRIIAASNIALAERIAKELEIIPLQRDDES
#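 CHO-M1, 2000 cells/well, cultured 16–30 h; cpd up to 46 uM; carbachol (50 uM solution, stimulation buffer w/ 50 mM LiCl, pH 7.4), 30 min 37C; IP-One TR-FRET, 10 min RT; Ex 320/Em 665, 620; Hill-fit AC50.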
# IMPase Li inh – cell-permeable IMPase inhibitors with lithium potentiation | 210,000 compounds, 0.35% hits | Potency, µM (titrated, usually from 59.4 µM), for inactives: at the top dose activity, negative = IMPase inhibition, most hits filed as inhibitors | CHO-M1 cells, IP1 TR-FRET (IP-One), carbachol + lithium | AID 1457;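 further: IP1 builds up when IMPase is blocked and the TR-FRET signal falls; potency means the concentration at half of the fitted maximal effect; plate controls were basal vehicle for no effect and high inhibitor control for full effect; nearly all actives have a fitted effect of over 50% in size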
#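 CHO cells stably expressing M1 receptor (2000/well, cultured 16–30 h) treated 30 min at 37C with compound plus low lithium. Cytosolic IP1 by TR-FRET (665/620 ratio and 620 channel) after 10 min lysis; AC50 by Hill fit.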
# PNC assembly inh – blocks assembly of the perinucleolar compartment. activity change (PNC), negative = inhibition, % at 10 µM. PC3M PTB-GFP, PNC prevalence imaging, 16 h; active compounds read low. AID 2417. 140,000 compounds, 3.1% hits;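 active means readout at or below -70, meaning at least 70% loss of cells showing the perinucleolar compartment, a nuclear body marking cancer cells; inconclusive means readout between -30 and a set limit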;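 further: plate controls were DMSO wells for no effect and camptothecin positive control wells for full effect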
#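 PC3M cells stably expressing PTB-GFP, 750–1000 cells/well, treated 16 h at 37 °C with compound (23 nl of library stock), in duplicate. After paraformaldehyde fixation and Hoechst stain, imaged at 20x; PNC prevalence scored by image analysis.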
# * hit, by the source's call; ? = inconclusive; · = no result shown; [ ] = remark or other dose. An excerpt weighted towards active compounds, which were near 5.3% of everything screened. Unless noted, the call rests on the fitted dose curve; in most records, active means well fitted curve in the direction sought with a large enough effect; inconclusive means small, poorly fitted or top-dose-only effect, or another doubt; inactive means no such curve, though single readings can be large; an effect the other way counts as inactive or inconclusive. Unless noted, on the % scale 0 is the no-effect control and ±100 the full control effect.
SMILES,ALOX12 inhib,HPGD block,ALOX15B inhib,IMPase cell inh,IMPase Li inh,PNC assembly inh
Cc1oc2c(c1C(=O)Nc1cccc3ccccc13)CCCC2,5%,-12%,7%,17,14%[38.3 µM],21
S=C(Nc1cccc(Cl)c1Cl)Nn1cnnc1,2%,25µM*,·,0,-2%,18
Cc1ccc2nc(NC(=S)NC(=O)c3ccc(OC(C)C)cc3)sc2c1,?,10µM*,?,3,2%[38.3 µM],15
COc1ccc(-c2cc3ccccc3n2CC(O)CN2CCN(CCO)CC2)cc1 (stereo not drawn),6%,?,23%,0,3%[38.3 µM],?
CCOc1cc(NC(=S)Nc2cccc(OC)c2)c(OCC)cc1NC(=O)C(C)C,-26%,-12%,·,17,1%[38.3 µM],-106*
CC(=O)c1cc(CC=C(C)C)c(O)cc1O,-6%,13µM*,0%,2,8%[38.3 µM],34
Cc1ccccc1OCC1Cn2c(nc3c2c(=O)[nH]c(=O)n3C)O1 (stereo not drawn),1%,-5%,3%,-7,-5%[38.3 µM],22
O=C(O)c1cc(-c2cccc(Cl)c2)nc2nc(N3CCCCC3)sc12,-4%,?,·,·,?,-86*
CC(C)c1cc(-c2n[nH]c(=S)n2Cc2ccccc2)cs1,?,?,?,-7,-7%[38.3 µM],71
CN(Cc1ccccc1)C(=S)NC(=O)c1ccc(-c2ccccc2)cc1,4%,14µM*,·,3,10µM*,?
c1coc(-c2nnc(SCc3nc4ccccc4[nH]3)o2)c1,-6%,-5%,4%,-2,-5%[38.3 µM],1
O=C(c1ccco1)[C@@H]1[C@@H]2C(=O)N(c3ccc(F)cc3)C(=O)[C@@H]2C2c3ccccc3C=CN21 (stereo partly drawn),-11%,32µM*,-27%,-12,-10%[38.3 µM],1
O=c1c2ccccc2nnn1Cc1nnc(-c2ccccc2Br)o1,-6%,28µM*,-7%,8,-4%[38.3 µM],?
COc1ccc(C2SCC(=O)N2c2c(C)n(C)n(-c3ccccc3)c2=O)cc1OC (stereo not drawn),1%,-4%,-2%,-1,16%[38.3 µM],-14
CCc1n[nH]c(=S)n1/N=C/c1ccc(NC(C)=O)cc1,·,·,·,·,-4%,·
Cc1ccc(S(=O)(=O)/C(C#N)=C/c2c(N3CC(C)OC(C)C3)nc3c(C)cccn3c2=O)cc1 (stereo not drawn),-7%,2.2µM*,-15%,10,21%[38.3 µM],?
COc1ccc(C(C)=O)cc1COC(=O)Cc1n[nH]c(=O)c2ccccc12,0%,22µM*,4%,-3,4%[38.3 µM],-9
C#CC[N+]1(CC#Cc2ccc(C)cc2)CCCCC1,2%,-4%,·,-4,20%,38
S=c1[nH]nc(-c2ccccn2)n1/N=C/c1ccccc1,-2%,?,·,·,-2%,?
O=C(/C=C/c1ccc(Br)cc1)c1ccc(NC2=NCCCS2)cc1,-23%,8.9µM*,·,·,-17%,-93*
Cc1ccc(CCNC(=O)C23C[C@H]4C[C@@H](C2)CC(n2nnc(C)n2)(C4)C3)cc1,·,·,·,·,3%,·
CC(C)(C)c1ccc(/C=C/C(=O)N2CCOCC2)cc1,1%,25µM*,·,·,4%,177
CCc1ccc(S(=O)(=O)NCCc2cn3cccc(C)c3n2)s1,·,·,·,·,1%,·
COc1cc(OC)c2cc(-c3ccncc3)cnc2c1,-6%,?,0%,-10,-15%,·
COc1ccccc1NS(=O)(=O)c1cc(NC(=O)c2cccs2)ccc1N1CCCCC1,4%,-17%,·,·,3%,-8
SMILES,ALOX12 inhib,HPGD block,ALOX15B inhib,IMPase cell inh,IMPase Li inh,PNC assembly inh
CC(C)(C)Cc1nnc(NC(=O)Cc2ccc([N+](=O)[O-])cc2)s1,-4%,14µM*,·,-5,-1%,-13
COc1ccc(-c2nc3cnc(N4CCOCC4)nc3n(-c3ccccc3)c2=O)cc1,·,·,-5%,·,-14%,·
CCN(CC)C(=O)CSC1=C(C#N)C(c2cccs2)C=C(C)N1 (stereo not drawn),-7%,?,-24%,-22,?,29
COc1ccc(-c2cc(C(=O)O)no2)cc1,-1%[0.00818 µM],14µM*,9%[0.0915 µM],·,7%,·
O=C(O)c1ccc2c(=O)n3c(nc2c1)/C(=C/c1ccccc1C(F)(F)F)CCCC3,-7%,16µM*,·,9,-1%,21
O=C1C(=O)N(Cc2ccc(Cl)c(Cl)c2)c2ccccc21,?,-27%,7.9µM*,3,31%,·
Cc1cccc(N2CCN(C(=S)c3ccc([N+](=O)[O-])cc3)CC2)c1,1%,7.9µM*,·,·,23%,-27
COc1cc(C2C(C(=O)Nc3ccccc3)=C(C)Nc3nnnn32)cc(OC)c1OC (stereo not drawn),·,·,·,2,·,·
CCCCCCn1c(NCC)nc2c1c(=O)[nH]c(=O)n2C,2%,-8%,3%,-11,21%[38.3 µM],-93*
Cc1nc(CN2CCN(C(=O)c3ccc(Br)cc3)CC2)cs1,-3%,7%,6%,12,-11%[38.3 µM],?
COc1ccc2cc(CN(CC3COCCO3)S(=O)(=O)c3c(C)cc(C)cc3C)c(=O)[nH]c2c1 (stereo not drawn),-1%,-24%,-8%,4,-16%[38.3 µM],?
CC(C)c1nnc(NC(=O)C2c3ccccc3Oc3ccccc32)s1,-9%,-7%,-7%,15,39%[38.3 µM],-21
COc1ccc(-c2ccc(/C=N/N3C(=O)C4C5C=CC(C6CC56)C4C3=O)o2)c([N+](=O)[O-])c1 (stereo not drawn),-4%,25µM*,·,·,21%,74
S=C1NC(c2ccccc2)N2C(=S)NC(c3ccccc3)N12 (stereo not drawn),?,25µM*,-10%,-3,22%[38.3 µM],?
Cn1c(C(=O)OCC(=O)NCc2ccco2)cc2sccc21,-8%,?,-20%,-7,-2%[38.3 µM],3
CC1(C(=O)NC2CCCC2)CCC(=O)N1Cc1ccccc1Cl (stereo not drawn),5%,-6%,3%,1,14%[38.3 µM],-88*
Oc1cc(O)cc(/C=C\c2ccc(O)c(O)c2)c1,?,·,3.2µM*,10,·,·
CCOc1ccc(/C=C/C(=O)NCCc2ccc(OC)c(OC)c2)cc1,3%,-5%,·,·,12%,?
COc1ccc(C(=O)/C=C/C(=O)N(Cc2ccccc2)C(C(=O)NC2CCCCC2)c2ccncc2)c(O)c1 (stereo not drawn),-3%,-2%,·,·,6%,-86*
CCOc1ccc(-c2csc(Cn3c(CN4CCN(C)CC4)nc4ccccc4c3=O)n2)cc1,1%,·,·,-11,·,-16
O=C(N/N=C/c1ccc(-c2cccc([N+](=O)[O-])c2)o1)c1cccs1,·,·,·,·,3%,·
Cc1ccccc1OCCSc1nc2ncnc(N)c2[nH]1,·,·,·,·,3%,·
CCc1nnc(SCc2ccc(OC(C)C)cc2)n1N,2%,-9%,5%,-3,-4%[38.3 µM],50
Cc1ccc(OCC(=O)Nc2ccc(S(=O)(=O)Nc3ncccn3)cc2)c(C(C)(C)C)c1,·,·,·,-10,·,·
